Measurements as given in PubChem BioAssay (NCATS).
Inconclusive results are not listed. Entries that show only a call come without a potency. Activity calls are given as the source filed them. Calls come from the whole dose curve; as a rule, active = well fitted inhibition curve with a large enough effect; inconclusive = small, poorly fitted or top-dose-only effect; inactive = flat fitted curve, though single readings scatter.

These molecules were tested on PAD (assay: qHTS profiling for inhibitors of Plasmodium falciparum proliferation (AID 504749; note: nearly all actives have a fitted effect of over 60% in size)). Settings: P. falciparum in erythrocytes, SYBR Green DNA, 72 h; series mostly up to 12.8 µM.
Outline: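 Parasite proliferation within erythrocytes, 72 h exposure. Endpoint: SYBR Green I fluorescence after overnight lysis at room temperature. Controls: 0.29 uM artemisinin, DMSO.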
Potency is the fitted concentration of half-maximal effect.

SMILES	Potency
CC1(C)S[C@H]2C(NC(=O)[C@@H](N)c3ccc(O)cc3)C(=O)N2[C@@H]1C(=O)O (some centres undefined)	inactive
CN(C)CCc1c[nH]c2ccc(CC3COC(=O)N3)cc12 (centres undefined)	inactive
C[C@@]12CCC(=O)C=C1C=CC1C2CC[C@]2(C)C1CC[C@@]21CCC(=O)O1 (some centres undefined)	inactive
NC(CCC(=O)N[C@@H](CS)C(=O)NCC(=O)O)C(=O)O (some centres undefined)	6.31 µM (active)
CC(C)Oc1ccc2c(=O)cc(-c3ccccc3)oc2c1	inactive
N[C@@H]1C(O)OC(CO)C(O)C1O (some centres undefined)	inactive
CCC(=O)O[C@@]1(C(=O)CCl)C(C)CC2C3CCC4=CC(=O)C=C[C@@]4(C)[C@]3(F)C(O)C[C@]21C (some centres undefined)	7.94 µM (active)
CC(=O)[C@]1(O)CCC2C3C=C(Cl)C4=CC(=O)C5CC5[C@@]4(C)C3CC[C@]21C (some centres undefined)	inactive
CO[C@]12C(COC(N)=O)C3=C(C(=O)C(C)=C(N)C3=O)N1CC1NC12 (some centres undefined)	0.631 µM (active)
C[C@@]12C=CC(=O)C=C1CCC1C3CC(O)[C@@](O)(C(=O)CO)[C@]3(C)CC(O)[C@]12F (some centres undefined)	inactive
CCC1OC(=O)C(C)[C@@H](O[C@H]2C[C@@](C)(OC)C(O)C(C)O2)C(C)[C@@H](O[C@@H]2OC(C)CC(N(C)C)C2O)[C@@](C)(O)CC(C)C(=O)[C@@H](C)C(O)[C@]1(C)O (some centres undefined)	inactive
CC1C2CCC3C4CC=C5CC(N(C)C)CC[C@@]5(C)C4CC[C@@]32CN1C (some centres undefined)	inactive
CCC(C)C(=O)OC1CC(O)C=C2C=CC(C)C(CCC(O)CC(O)CC(=O)O)C21 (centres undefined)	inactive
OCC1OC(n2cnc3c(=S)nc[nH]c32)C(O)C1O (centres undefined)	inactive
